# Results from PubChem BioAssay (NCATS).
# Records with an inconclusive call do not appear. Active and inactive are the calls of the source. Unless noted, calls follow the shape of the dose curve; as a rule, active = well fitted curve in the direction sought with a large enough effect; inconclusive = small, poorly fitted or top-dose-only effect, or another doubt; inactive = no such curve, though single readings can be large; an effect the other way counts as inactive or inconclusive.
# Key:
# [1] = Validation of Assay for Modulators of Lamin A Splicing (AID 1459; active = well fitted curve in the direction sought with a large enough effect in the signal ratio; the % refers to the signal ratio;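 also: cells exposed to compound for two days before reading; 0% is about no effect; ratio rise marks activators and ratio drop marks inhibitors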)
# Method in brief: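 Splicing correction is reported by an EGFP-containing lamin A minigene in stably transfected S3 HeLa cells, while DsRed2 controls for viability and nonspecific signal. Cells are exposed to compounds for 48 hrs before the GFP over RFP ratio is taken.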
# [2] = qHTS Assay for Lipid Storage Modulators (AID 1519; calls by dose curve; as to activity change, negative = inhibition: % is scaled to controls: 0 for no effect and ±100 for the full control effect); conditions: Drosophila S3 cells, BODIPY lipid droplet/cell ratio, laser cytometry, cells loaded with oleic acid
# Method in brief: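 Cells seeded at 5,000 per well were treated with compounds over a concentration series and loaded with oleic acid (400 uM, as added). Lipid droplet fluorescence (488 nm excitation, 500-530 nm channel) was read by laser-scanning cytometry and normalized to 20 uM Triacsin C.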
# [3] = target: DNA repair nuclease/redox regulator APEX1 (Homo sapiens) (UniProt P27695); assay: qHTS Validation Assay for Inhibitors of the Human Apurinic/apyrimidinic Endonuclease 1 (APE1) (AID 1705;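 also: TAMRA fluorescence gain over two minutes as APE1 cuts a quenched THF abasic duplex; % is scaled to controls: 0 for no effect and ±100 for the full control effect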)
# Method in brief: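 Endonuclease activity of human APE1 is followed as dequenching when the enzyme incises a tetrahydrofuran abasic site in a short duplex labelled 5'-TAMRA/3'-BHQ-2 (50 nM final), after 15 min enzyme–compound preincubation at room temperature.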
# [4] = Counterscreen for APE1 Inhibitors: Fluorescent Dye Displacement Validation Assay (AID 1707);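 also: plate controls were ThO with dsDNA and no compound for no effect and ThO without dsDNA for full effect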
# Method in brief: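 Compounds are scored by their ability to displace Thiazole Orange (250 nM) from a 50 nM TAMRA-tagged duplex bearing a tetrahydrofuran abasic site. Buffer is 50 mM Tris-HCl pH7.5, 50mM NaCl, 2 mM MgCl2, 0.01% Tween-20.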
# [5] = target: Endonuclease 4 (Escherichia coli (strain K12)) (UniProt P0A6C1); assay: Counterscreen for APE1 Inhibitors: qHTS Validation Assay for Inhibitors of Endonuclease IV (AID 1708); also: % is scaled to controls: 0 for no effect and ±100 for the full control effect
# Method in brief: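 2 nM enzyme was preincubated with compounds for 15 min at room temperature in 50 mM Tris-HCl pH 7.5, 50 mM NaCl, 2 mM MgCl2, 1 mM DTT, 0.01% Tween-20. 50 nM THF-abasic TAMRA/BHQ-2 duplex substrate started the reaction.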
# [6] = qHTS for differential inhibitors of proliferation of Plasmodium falciparum line 7G8 (AID 1815);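 also: parasite growth measured after three days of incubation; plate controls were vehicle wells for no effect and reference inhibitor wells for full effect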
# [7] = qHTS for differential inhibitors of proliferation of Plasmodium falciparum line GB4 (AID 1816); conditions: Potency: Plasmodium falciparum GB4 proliferation inhibition;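 also: parasite growth measured after 72 h incubation; 0% = vehicle DMSO and -100% = reference inhibitor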
# [8] = qHTS for differential inhibitors of proliferation of Plasmodium falciparum line 3D7 (AID 1876);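 also: parasite growth measured after three days of culture; 0% = vehicle wells and -100% = reference inhibitor wells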
# [9] = qHTS for differential inhibitors of proliferation of Plasmodium falciparum line D10 (AID 1877);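 also: parasites grown with compound for 72 h before DNA staining; plate controls were vehicle wells for no effect and reference inhibitor wells for full effect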
# [10] = qHTS for differential inhibitors of proliferation of Plasmodium falciparum line Dd2 (AID 1882); conditions: Potency: Plasmodium falciparum Dd2 proliferation inhibition;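 also: compound exposure of 72 h on infected erythrocytes; plate controls were DMSO vehicle for no effect and 0.29 µM artemisinin for full effect; nearly all actives have a fitted effect of over 65% in size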
# Method in brief: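 SYBR Green I DNA fluorescence read-out, ex 485/em 535 nm. Signals were normalized to 0.29 uM artemisinin and DMSO wells, then corrected using vehicle-only plates flanking each stack. Parasite growth ran 72 h in erythrocytes before lysis.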
# [11] = qHTS for differential inhibitors of proliferation of Plasmodium falciparum line W2 (AID 1883); conditions: Potency: Plasmodium falciparum W2 proliferation inhibition;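 also: parasites grown with compound for 72 h before lysis and staining; 0% = vehicle wells and -100% = control inhibitor wells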
# [12] = qHTS for differential inhibitors of proliferation of Plasmodium falciparum line HB3 (AID 1886); conditions: Potency: Plasmodium falciparum HB3 proliferation inhibition;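 also: parasites grown with compound for 72 h before SYBR Green readout; plate controls were vehicle for no effect and reference inhibitor for full effect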
# [13] = qHTS Assay for Modulators of Human Peripheral Myelin Protein 22 (PMP22) Expression/Activity (AID 1967; active = well fitted curve in the direction sought with a large enough effect in the signal ratio; the % refers to the signal ratio;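 also: 0% = untreated cells and 100% end not stated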)
# Method in brief: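 Quantitative HTS in a mouse Schwann cell line expressing dual click beetle luciferases: Pmp22 promoter (green) and control EF-alpha promoter (red). After 24h treatment, corrected green/red signal ratio gave %Activity relative to untreated cells.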
# [14] = target: Ferritin light chain (Equus caballus) (UniProt P02791); assay: qHTS Validation Assay for Identification of Novel General Anesthetics (AID 2323); also: % is scaled to controls: 0 for no effect and ±100 for the full control effect
# Method in brief: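 Apoferritin from horse spleen (10 uM) was mixed with 1-aminoanthracene at 50% saturation in PBS, then compounds were added. After 10 min at room temperature, fluorescence was read (ex 380 nm, em 535 nm) and normalized to free-probe and complex controls.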
# [15] = target: ATP-dependent DNA helicase Q1 (Homo sapiens) (UniProt P46063); assay: qHTS Validation Assay for Inhibitors of RecQ-Like Dna Helicase 1 (RECQ1) (AID 2353);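 also: plate controls were DMSO vehicle for no effect and enzyme-free control for full effect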
# Method in brief: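 50 nM RECQ1T1 preincubated 15 min with compound in Tris pH 8.0 buffer with MgCl2, DTT, Tween-20 and 2.5 ug/ml poly(dI-dC); started with 200 nM TAMRA/BHQ-2 forked duplex and 2 mM ATP. Unwinding read as fluorescence (525/598 nm), two reads 2 h apart.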
# [16] = measured here: cell count channel max response
# [17] = measured here: lipid channel max response
# Ferritin light chain (Equus caballus), sequence (P02791 2-175 limits assumed): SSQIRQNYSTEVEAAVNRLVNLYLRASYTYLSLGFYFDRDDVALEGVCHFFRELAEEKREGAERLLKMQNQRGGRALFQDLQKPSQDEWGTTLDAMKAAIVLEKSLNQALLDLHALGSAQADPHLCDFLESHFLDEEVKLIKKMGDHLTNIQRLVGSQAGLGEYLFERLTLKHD
# ATP-dependent DNA helicase Q1 (Homo sapiens), sequence (P46063 whole entry, looked up): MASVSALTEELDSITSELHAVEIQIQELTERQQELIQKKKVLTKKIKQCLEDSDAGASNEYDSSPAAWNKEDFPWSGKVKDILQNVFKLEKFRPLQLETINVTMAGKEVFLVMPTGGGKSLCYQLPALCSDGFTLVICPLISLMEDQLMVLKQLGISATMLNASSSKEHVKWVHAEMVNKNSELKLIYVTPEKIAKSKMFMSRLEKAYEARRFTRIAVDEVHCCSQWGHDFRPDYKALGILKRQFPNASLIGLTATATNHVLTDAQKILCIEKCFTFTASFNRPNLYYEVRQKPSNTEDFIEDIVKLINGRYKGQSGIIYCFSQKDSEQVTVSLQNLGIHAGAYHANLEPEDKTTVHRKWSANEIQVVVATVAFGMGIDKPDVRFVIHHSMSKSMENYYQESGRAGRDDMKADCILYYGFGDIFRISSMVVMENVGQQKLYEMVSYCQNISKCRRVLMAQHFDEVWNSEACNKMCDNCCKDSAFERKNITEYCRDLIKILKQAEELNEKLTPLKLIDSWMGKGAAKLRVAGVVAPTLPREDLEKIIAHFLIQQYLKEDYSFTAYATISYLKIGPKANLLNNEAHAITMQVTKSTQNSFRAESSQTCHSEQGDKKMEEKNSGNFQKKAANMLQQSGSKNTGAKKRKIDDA
# DNA repair nuclease/redox regulator APEX1 (Homo sapiens), sequence (P27695 whole entry, looked up): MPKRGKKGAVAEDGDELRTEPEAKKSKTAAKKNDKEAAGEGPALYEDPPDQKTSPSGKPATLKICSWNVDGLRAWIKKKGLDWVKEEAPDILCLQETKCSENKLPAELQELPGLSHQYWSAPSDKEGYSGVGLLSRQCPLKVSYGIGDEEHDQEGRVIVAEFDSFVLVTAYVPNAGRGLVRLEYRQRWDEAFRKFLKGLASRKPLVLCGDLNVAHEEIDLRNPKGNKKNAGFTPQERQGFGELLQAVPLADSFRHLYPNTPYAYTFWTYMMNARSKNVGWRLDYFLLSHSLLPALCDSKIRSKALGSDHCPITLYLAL
structure (smiles),measurement,setting,value
O=C(NCCNCC(O)COc1ccc(O)cc1)N1CCOCC1 (stereo unspecified),outcome,[1],inactive
same,"activity change, negative = inhibition",[2]; at 57.5 µM (top of the series),-2.06% (inactive)
same,max response,[2]; [16],-28.3%
same,max response,[2]; [17],-30.3%
same,outcome,[3],inactive
same,outcome,[4],inactive
same,outcome,[5],inactive
same,Potency,[6],inactive
same,Potency,[7],inactive
same,outcome,[8],inactive
same,outcome,[9],inactive
same,Potency,[10],inactive
same,Potency,[11],inactive
same,Potency,[12],inactive
same,outcome,[13],inactive
same,outcome,[14],inactive
same,outcome,[15],inactive
CCCOc1cc(N)ccc1C(=O)OCCN(CC)CC,"activity change, negative = inhibition",[2]; at 25.7 µM (top of the series),-0.11% (inactive)
same,max response,[2]; [16],-10.4%
same,max response,[2]; [17],-6.99%
O=c1[nH]c(=O)n([C@H]2C[C@H](O)[C@@H](CO)O2)cc1/C=C/Br,outcome,[1],inactive
same,outcome,[3],inactive
same,outcome,[4],inactive
same,outcome,[5],inactive
same,Potency,[6],inactive
same,Potency,[7],inactive
same,outcome,[8],inactive
same,outcome,[9],inactive
same,Potency,[10],inactive
same,Potency,[11],inactive
same,Potency,[12],inactive
same,outcome,[14],inactive
same,outcome,[15],inactive
NCC(O)CC(=O)O (stereo unspecified),"activity change, negative = inhibition",[2]; at 57.5 µM (top of the series),7.57% (inactive)
same,max response,[2]; [16],11%
same,max response,[2]; [17],22.3%
O=C(O)CCC(=O)c1ccc(-c2ccccc2)cc1,"activity change, negative = inhibition",[2]; at 25.7 µM (top of the series),2.12% (inactive)
same,max response,[2]; [16],-6.39%
same,max response,[2]; [17],-2.43%
CC(=O)Oc1cccc2c1C(=O)c1c(OC(C)=O)cc(C(=O)O)cc1C2=O,"activity change, negative = inhibition",[2]; at 57.5 µM (top of the series),13.8% (inactive)
same,max response,[2]; [16],25.9%
same,max response,[2]; [17],41.9%
O=C1NCCN1c1ncc([N+](=O)[O-])s1,"activity change, negative = inhibition",[2]; at 25.7 µM (top of the series),-0.923% (inactive)
same,max response,[2]; [16],0.859%
same,max response,[2]; [17],-3.74%
CCSc1ccc2c(c1)N(CCCN1CCN(C)CC1)c1ccccc1S2,"activity change, negative = inhibition",[2]; at 25.7 µM (top of the series),-4.9% (inactive)
same,max response,[2]; [16],-20.1%
same,max response,[2]; [17],-23.8%
CC[C@H]1OC(=O)[C@H](C)[C@@H](O[C@H]2C[C@@](C)(OC)[C@@H](O)[C@H](C)O2)C(C)[C@@H](O[C@@H]2O[C@H](C)C[C@H](N(C)C)[C@@H]2O)[C@](C)(OC)C[C@@H](C)C(=O)[C@H](C)[C@@H](O)[C@]1(C)O (stereo partly specified),"activity change, negative = inhibition",[2]; at 57.5 µM (top of the series),7.44% (inactive)
same,max response,[2]; [16],9.53%
same,max response,[2]; [17],18.8%
O=C(O)Cc1cc(I)c(Oc2ccc(O)c(I)c2)c(I)c1,"activity change, negative = inhibition",[2]; at 25.7 µM (top of the series),-0.457% (inactive)
same,max response,[2]; [16],2.07%
same,max response,[2]; [17],0.793%
CC1(C)S[C@@H]2[C@H](NC(=O)C3(N)CCCCC3)C(=O)N2[C@H]1C(=O)O,"activity change, negative = inhibition",[2]; at 25.7 µM (top of the series),-0.399% (inactive)
same,max response,[2]; [16],10.5%
same,max response,[2]; [17],9.76%
Cc1ncc(C[n+]2csc(CCO)c2C)c(N)n1,"activity change, negative = inhibition",[2]; at 25.7 µM (top of the series),-1.32% (inactive)
same,max response,[2]; [16],9.62%
same,max response,[2]; [17],7.5%
CC(=O)Nc1ccc(OC(=O)c2ccccc2O)cc1,"activity change, negative = inhibition",[2]; at 57.5 µM (top of the series),5.77% (inactive)
same,max response,[2]; [16],14.6%
same,max response,[2]; [17],24.9%
CNC(=O)c1c(I)c(C(=O)NCC(=O)Nc2c(I)c(C(=O)O)c(I)c(C(=O)NCCO)c2I)c(I)c(N(C)C(C)=O)c1I,"activity change, negative = inhibition",[2]; at 25.7 µM (top of the series),-2.02% (inactive)
same,max response,[2]; [16],-4.35%
same,max response,[2]; [17],-10.2%
